# A selection: hits, their analogues and other compounds. The true share with any hit is near 2.9%.
# pPAFAH inh: inhibitors of human plasma PAF acetylhydrolase (pPAFAH) | Q13093 | recombinant pPAFAH, FP-rhodamine probe fluorescence polarization | inhibition, % at 3.39 µM | 1.5% of 330,000 active | AID 463082;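 active means inhibition above the mean inhibition across the screen plus 3 SD, cut at about 25% in these data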;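 further: inhibitors block binding of the rhodamine activity-based probe so polarization drops; 0% = enzyme with DMSO and 100% = wells lacking pPAFAH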
# LYPLA2 counter: counter-screen for PME1 inhibitors: inhibitors of human LYPLA2 | O95372 | recombinant LYPLA2, FP-Rh probe fluorescence polarization | inhibition, % at 5.9 µM | 0.38% of 320,000 active | AID 2177;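 active means inhibition above the screen-wide mean plus 3 SD, limit set per campaign, cut at about 26% in these data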;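 further: 0% = LYPLA2 with DMSO and 100% = wells lacking LYPLA2 enzyme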
# LYPLA1 counter: blocks human lysophospholipase 1, a PME1 counter-screen; 0.16% of 320,000 active; O75608; recombinant LYPLA1, FP-Rh probe fluorescence polarization; inhibition, % at 5.9 µM;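 active means inhibition above the mean of all tested compounds plus 3 SD, set per campaign, cut at about 14% in these data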;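 further: inhibitors block serine hydrolase probe labeling of LYPLA1 so polarization falls; 0% = enzyme with DMSO and 100% = wells lacking LYPLA1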
# Target sequence (O75608 whole entry, looked up): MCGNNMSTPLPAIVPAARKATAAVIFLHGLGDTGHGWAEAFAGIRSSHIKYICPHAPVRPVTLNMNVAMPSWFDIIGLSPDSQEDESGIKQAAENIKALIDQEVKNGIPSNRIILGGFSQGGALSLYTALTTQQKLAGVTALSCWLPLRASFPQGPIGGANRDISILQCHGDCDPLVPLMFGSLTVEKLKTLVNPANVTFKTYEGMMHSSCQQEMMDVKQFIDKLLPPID
# PAFAH2 inh: inhibitors of human PAFAH2; Q99487; inhibition, % at 3.39 µM; recombinant PAFAH2, FP-rhodamine activity probe, fluorescence polarization; 0.99% of 340,000 active;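 active means inhibition above the mean over all tested compounds plus 3 SD, cut at about 30% in these data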;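 further: inhibitors block probe labeling of enzyme so polarization drops; 0% = enzyme with DMSO and 100% = wells lacking PAFAH2 protein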
# PAFAH1B3 inh: inhibitors of human PAFAH1B3; recombinant PAFAH1B3, FP-rhodamine probe, fluorescence polarization; inhibition, % at 3.39 µM; 0.28% of 340,000 active; Q15102;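 active means inhibition above the screen-wide average of all tested compounds plus 3 SD, cut at about 25% in these data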;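 further: 0% = enzyme with DMSO only and 100% = wells lacking PAFAH1B3 protein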
# Target sequence (Q15102 whole entry, looked up): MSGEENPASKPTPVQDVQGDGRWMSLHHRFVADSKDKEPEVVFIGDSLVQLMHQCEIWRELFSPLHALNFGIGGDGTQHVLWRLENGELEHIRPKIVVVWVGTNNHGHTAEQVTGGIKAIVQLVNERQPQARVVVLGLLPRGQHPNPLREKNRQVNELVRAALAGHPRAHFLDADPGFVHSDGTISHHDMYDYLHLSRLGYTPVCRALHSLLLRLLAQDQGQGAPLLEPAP
# PAFAH1B2 FP inh: inhibitors of human PAFAH1B2; P68402; recombinant PAFAH1B2, FP-rhodamine activity probe, fluorescence polarization; inhibition, % at 3.39 µM; 1.2% of 340,000 active; AID 492953;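 active means inhibition above the mean of all tested compounds plus 3 SD, cut at about 24% in these data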;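 further: 0% = enzyme with DMSO and 100% = wells lacking PAFAH1B2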
# Target sequence (P68402 whole entry, looked up): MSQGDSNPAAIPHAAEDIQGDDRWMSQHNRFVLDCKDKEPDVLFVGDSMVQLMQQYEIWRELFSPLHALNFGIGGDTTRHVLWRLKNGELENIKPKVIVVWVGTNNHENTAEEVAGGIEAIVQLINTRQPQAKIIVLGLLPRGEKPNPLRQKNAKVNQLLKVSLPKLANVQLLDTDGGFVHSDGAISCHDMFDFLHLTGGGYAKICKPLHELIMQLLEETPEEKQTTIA
# LYPLA1 conf: LYPLA1 (human) inhibition, confirmation counter-screen | shares compounds with LYPLA1 counter | recombinant LYPLA1, FP-Rh probe fluorescence polarization | inhibition, % at 5.9 µM | 69% of 480 active;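 active means mean inhibition across replicates above the hit cutoff set in the primary screen, cut at about 15% in these data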;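 further: loss of FP-Rh probe labeling of LYPLA1 seen as lower polarization; 0% = LYPLA1 with DMSO and 100% = wells lacking LYPLA1 enzyme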
# LYPLA2 confirm: counter-screen for PME1 inhibitors: confirmation of human LYPLA2 inhibitors; recombinant LYPLA2, FP-Rh probe fluorescence polarization; 72% of 1,100 active; inhibition, % at 5.9 µM; shares compounds with LYPLA2 counter; AID 2232;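 active means mean inhibition across replicates above the hit cutoff set in the primary screen, cut at about 26% in these data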;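 further: blocked labeling of the enzyme by serine hydrolase FP-Rh probe lowers polarization; 0% = enzyme with DMSO and 100% = wells lacking LYPLA2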
# LYPLA2 ABPP: LYPLA2 (human) inhibition, late stage results; inhibition, % at 20 µM; shares compounds with LYPLA2 counter; rhLYPLA2 in mouse brain proteome, gel ABPP FP-Rh; 30% of 150 active;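 active means inhibition of LYPLA2 enzyme probe labeling above about 50%, limit read from the data; inactive means inhibition below that limit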;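 further: loss of FP-Rh probe labeling of the LYPLA2 gel band measured as band density; 0% = DMSO only control band and 100% = blank gel background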
# Starred values were filed as active, the others as inactive; x = not tested or not shown.
SMILES,pPAFAH inh,LYPLA2 counter,LYPLA1 counter,PAFAH2 inh,PAFAH1B3 inh,PAFAH1B2 FP inh,LYPLA1 conf,LYPLA2 confirm,others
COCCNC(=O)c1ccc(N2CC3CC(C2)c2cccc(=O)n2C3)c(NC(=O)c2cc(OC)cc(OC)c2)c1 (stereo unspecified),4.0,7.6,1.2,3.5,7.2,-4.2,x,x,
CCC(=O)N1CCN(c2ccc(NC(=S)NC(=O)c3cccc([N+](=O)[O-])c3)cc2)CC1,6.0,58.0*,39.0*,-1.8,3.6,-4.2,32.5*,54.9*,
CCn1c(CSc2nnc(-c3ccncc3)n2C)nc2cc(C(=O)O)ccc21,25.9*,40.8*,37.2*,48.9*,36.2*,36.5*,40.6*,36.2*,
COc1ccc(N2CCN(C(=O)CNC(=O)c3nn(-c4ccc(OC)cc4)c(=O)c4ccccc34)CC2)cc1,6.9,54.8*,21.8*,-2.3,-6.1,2.8,16.5*,59.6*,LYPLA2 ABPP=43.0
COc1ccc(OC)c(S(=O)(=O)Nc2ccc(C(C)=O)cc2)c1,6.5,-0.6,0.6,8.4,-3.0,0.3,x,x,
COc1ccc(-n2nc(C(=O)NCC(=O)N3CCN(Cc4ccccc4)CC3)c3ccccc3c2=O)cc1OC,-4.7,37.6*,20.2*,-0.6,1.8,1.6,45.0*,63.6*,
O=C(c1ccccc1)c1ccc2n1CCC2C(=O)O (stereo unspecified),5.4,4.7,4.0,5.1,5.2,-0.8,x,x,
CCCCCCN1C=CC(=C/C=C(\C#N)C(=O)OCC)C=C1,8.8,41.2*,25.4*,2.5,7.7,5.2,26.7*,35.5*,
COc1cccc(-n2ccnc2SCC(=O)N2CCc3ccccc32)c1,0.4,1.1,1.9,0.9,-5.4,1.9,x,x,
C=COCCNC(=O)C(=O)NCC(C)C,2.8,6.5,-28.2,0.9,4.6,0.0,x,x,
Cc1cnc(C(=O)OCC(=O)NC2CCCC(C)C2C)cn1 (stereo unspecified),3.6,-1.3,-3.1,0.2,4.6,5.2,x,x,
CCOC(=O)C1CCN(c2ncnc3c2nnn3Cc2ccccc2Cl)CC1,5.5,48.4*,28.0*,9.0,2.5,0.5,40.4*,53.6*,
O=C1/C(=C/c2cccnc2)SC(=S)N1CCc1ccccc1,-0.7,4.1,0.8,5.2,7.0,16.1,x,x,
CC#CC(=O)N1CCC(n2nccc2NC(=O)c2ccc3c(c2)OCO3)CC1,2.2,31.0*,26.0*,4.3,1.3,-0.3,36.6*,30.1*,
O=C(CCCn1c(=S)[nH]c2cc3c(cc2c1=O)OCO3)N1CCN(c2ccc(Cl)cc2)CC1,-6.7,10.7,1.7,3.5,0.7,1.2,x,x,
CC1C/C(=N\NC(=O)c2ccc([N+](=O)[O-])cc2)CC(C)(C)C1 (stereo unspecified),8.2,1.7,3.4,5.7,-1.9,1.1,x,x,
COc1cc(Br)c(C(=O)c2nccc3cc(OC)c(OC)cc23)cc1OC,13.9,56.8*,43.9*,40.0*,66.6*,19.9,15.6*,84.6*,
Cc1ccc(C)c(N2CN(CCC3=CCCCC3)CNC2=S)c1,4.7,-6.0,-3.9,-6.6,-2.3,3.8,x,x,
CCCCn1c(NC(=O)c2ccccc2Cl)c(C#N)c2nc3ccccc3nc21,26.9*,58.2*,45.3*,37.4*,60.3*,36.2*,62.4*,0.4,
COc1ccc(S(=O)(=O)Nc2ccc3c(c2)C(=O)N([C@H](C)CO)C[C@@H](C)[C@@H](CN(C)S(=O)(=O)c2ccc(Cl)cc2)O3)cc1,7.3,x,x,3.7,2.3,17.4,x,x,
C=CCn1c(SCC(=O)N2CCCC2=O)nc2sc(CC)cc2c1=O,10.5,38.5*,21.5*,3.9,4.7,-1.5,4.2,-2.7,
O=C(C1CCC(Cn2c(=S)[nH]c3ccccc3c2=O)CC1)N1CCN(c2ccccc2)CC1 (stereo unspecified),0.3,53.0*,35.5*,-8.7,5.4,0.0,45.2*,52.3*,
CC(C)NC(=O)NC(=O)COC(=O)c1cc(S(=O)(=O)N2CCCCC2)ccc1N1CCOCC1,-1.8,26.6*,1.5,3.8,1.2,0.4,x,24.4,
O=C(/C=C/c1ccc(Br)cc1)N1CCN(c2cccc(C(F)(F)F)c2)CC1,-1.5,77.9*,46.3*,-14.9,3.1,-3.3,48.8*,62.9*,
CCCCN1C(=O)N(c2nnc(C(C)(C)C)s2)C(O)C1c1ccc(C)cc1 (stereo unspecified),5.8,-4.7,-0.2,1.1,7.0,2.7,x,x,
SMILES,pPAFAH inh,LYPLA2 counter,LYPLA1 counter,PAFAH2 inh,PAFAH1B3 inh,PAFAH1B2 FP inh,LYPLA1 conf,LYPLA2 confirm,others
COc1ccc(N2CCN(C(=O)C3CCC(Cn4c(=S)[nH]c5ccccc5c4=O)CC3)CC2)cc1 (stereo unspecified),3.7,83.1*,39.8*,-2.7,4.0,4.6,43.1*,84.1*,
O=C(COc1ccc(Cl)cc1)N1CCN(c2ccc([N+](=O)[O-])c(N3CCOCC3)c2)CC1,8.4,32.0*,67.8*,5.7,-1.9,-1.0,75.3*,28.7*,
C=C(C)CSc1nc(N)c(C#N)c(-c2ccc(C)cc2)c1C#N,-1.5,-1.4,-0.3,2.1,3.7,0.7,x,x,
COc1ccc(-n2nc(C(=O)NCC(=O)N3CCN(Cc4ccccc4)CC3)c3ccccc3c2=O)c(OC)c1,-2.8,78.7*,35.6*,-7.9,0.6,4.8,39.3*,80.6*,
O=C(COC(=O)C1CCN(c2ccc(C(F)(F)F)cn2)CC1)Nc1ccc(Cl)cn1,16.0,12.8,0.9,5.1,10.8,1.2,x,x,
O=C(O)c1ccccc1C1=Nc2ccc(O)cc2Oc2cc(O)ccc21,27.8*,27.3*,18.7*,-73.2,7.7,9.0,16.4*,-0.1,
COc1ccc(-c2csc(NC(=O)Cc3ccccc3)n2)cc1OC,11.2,4.1,-0.4,21.9,10.8,2.7,x,x,
CCOc1ccc2ccccc2c1/C=N/NC(=O)CNC(=O)c1ccccc1O,6.5,-13.7,-11.8,-10.8,-2.8,1.3,x,x,
CC(=O)c1cccc(NC(=O)COC(=O)C2CCCN2C(=O)c2cccs2)c1 (stereo unspecified),3.8,x,x,2.4,7.1,2.8,x,x,
CCC(CNc1cc(OC)cc2cccnc12)NC1CCCCC1 (stereo unspecified),25.4*,29.7*,22.5*,-0.5,13.3,4.8,12.9,43.4*,
COc1ccc(N2CCN(C(=O)c3[nH]c4ccc(OC)cc4c3C)CC2)cc1,x,x,x,6.4,3.2,-0.3,x,x,
CSc1ccccc1OCc1cc(C(=O)N2CCC(Oc3cccnc3)CC2)no1,-5.6,35.5*,35.6*,6.8,6.3,6.0,47.5*,38.8*,

# Compound activity: PubChem, The Scripps Research Institute Molecular Screening Center
